{"source": "the supplement of paper PMC9135407", "test_system": "primary human hepatic stellate cells (donor 1)", "assay": "scaled lipid accumulation score (0 = DMSO-like, 1 = nortriptyline-like); higher = stronger HSC inactivation (lipid re-accumulation), active = hit call of the paper", "settings": "48 h", "key": {"[1]": {"settings": "library stock concentration: 1 mM"}, "[2]": {"settings": "library stock concentration: 3.33 mM"}, "[3]": {"settings": "library stock concentration: 10 mM"}, "[4]": {"settings": "library stock concentration: 80 uM"}, "[5]": {"settings": "library stock concentration: 400 uM"}, "[6]": {"settings": "library stock concentration: 2 mM"}}, "note": "Values joined by “and” are separate entries in the source; they are usually repeats but may differ in a detail not shown here. Equal entries are not always repeated. Structures can show the parent of a compound that is named as a salt. Hit rate of the full screen: of about 5,800 compounds, about 620 (11%) showed activity. What follows is part of a selection rich in actives, with near analogues and random picks from the rest. Values without a mark were called inactive.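 The calls were made as follows: active = score above a cut-off or among the top three wells of a plate; in these data no inactive exceeds 0.85.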", "data": [{"smiles": "COC(=O)CCCCCCC1C(O)CC(O)C1CCC(O)C#Cc1ccccc1F", "note": "(centres undefined)", "values": [{"measurement": "scaled lipid accumulation score", "setting": "[1]", "value": "≤ 0"}]}, {"smiles": "NC(=S)NCCC[C@H](N)C(=O)O", "note": "[L-Thiocitrulline (hydrochloride)]", "values": [{"measurement": "scaled lipid accumulation score", "setting": "[1]", "value": 0.048}]}, {"smiles": "NC(=S)NCCC[C@H](N)C(=O)O", "note": "[Thiocitrulline [L-Thiocitrulline]]", "values": [{"measurement": "scaled lipid accumulation score", "setting": "library stock concentration: 26.1 mM", "value": 0.069}]}, {"smiles": "Cc1cccc(CC(=O)N2CCc3c2ccc(-c2cn(C)c4ncnc(N)c24)c3F)n1", "values": [{"measurement": "scaled lipid accumulation score", "setting": "[2]", "value": "≤ 0"}, {"measurement": "scaled lipid accumulation score", "setting": "[3]", "value": "≤ -0.001"}]}, {"smiles": "CCN(CC)CCNC(=O)c1ccc(NS(C)(=O)=O)cc1", "note": "[Sematilide monohydrochloride monohydrate]", "values": [{"measurement": "scaled lipid accumulation score", "setting": "[3]", "value": "≤ -0.07"}]}, {"smiles": "COc1cc(C(=O)NCc2ccc(OCCN(C)C)cc2)cc(OC)c1OC", "note": "[Trimethobenzamide hydrochloride]", "values": [{"measurement": "scaled lipid accumulation score", "value": "≤ 0"}, {"measurement": "scaled lipid accumulation score", "setting": "library stock concentration: 4.7 mM", "value": 0.028}, {"measurement": "scaled lipid accumulation score", "setting": "[3]", "value": "≤ 0"}]}, {"smiles": "CCC(CC)CNc1cc(C(=O)NCCN(C)C)cc(S(=O)(=O)Nc2ccc(OC)cc2)c1", "values": [{"measurement": "scaled lipid accumulation score", "setting": "[3]", "value": "0.996 (active)"}]}, {"smiles": "O=c1[nH][nH]c2nnc(-c3c(-c4ccccc4)nn4ccccc34)cc12", "note": "[ERK Inhibitor II, Negative Control]", "values": [{"measurement": "scaled lipid accumulation score", "setting": "[2]", "value": "≤ 0"}]}, {"smiles": "C=CC[N+]1([C@H]2C[C@H]3[C@@H]4CC[C@H]5C[C@H](O)[C@@H](N6CCOCC6)C[C@]5(C)[C@H]4CC[C@]3(C)[C@H]2OC(C)=O)CCCC1", "note": "[Rocuronium Bromide]", "values": [{"measurement": "scaled lipid accumulation score", "setting": "[2]", "value": "≤ 0"}, {"measurement": "scaled lipid accumulation score", "setting": "[3]", "value": "≤ 0"}]}, {"smiles": "COc1ccc(C2(O)OC(=O)C(c3ccc4c(c3)OCO4)=C2Cc2cc(OC)c(OC)c(OC)c2)cc1", "note": "(centres undefined)", "values": [{"measurement": "scaled lipid accumulation score", "setting": "[3]", "value": 0.037}]}, {"smiles": "CCCCCCCCCCCC(=O)CC(=O)N[C@H]1CCOC1=O", "note": "[N-3-oxo-tetradecanoyl-L-Homoserine lactone]", "values": [{"measurement": "scaled lipid accumulation score", "setting": "[1]", "value": "≤ 0"}]}, {"smiles": "CC/C=C\\C/C=C\\C/C=C\\CCCCCCCCCCCC(=O)O", "note": "[Docosatrienoic acid (22:3 n-3)]", "values": [{"measurement": "scaled lipid accumulation score", "setting": "[1]", "value": "≤ -0.021"}]}, {"smiles": "COc1cccc2c1[C@@H]1CN(CCCCn3c(=O)[nH]c4c(sc5ncc(-c6ccccc6)nc54)c3=O)C[C@@H]1CO2.Cl", "note": "[Fiduxosin hydrochloride]", "values": [{"measurement": "scaled lipid accumulation score", "setting": "[3]", "value": "0.863 (active)"}]}, {"smiles": "COc1ccc(/C=C/c2ccccc2F)cc1", "values": [{"measurement": "scaled lipid accumulation score", "setting": "[1]", "value": 0.063}]}, {"smiles": "C/N=C(/NC#N)NCCSCc1csc(NC(=N)N)n1", "note": "[Tiotidine]", "values": [{"measurement": "scaled lipid accumulation score", "setting": "library stock concentration: 6.4 mM", "value": "≤ -0.006"}, {"measurement": "scaled lipid accumulation score", "setting": "[3]", "value": 0.044}]}, {"smiles": "COc1cc2c(NC3CCN(C(C)C)CC3)nc(C3CCCCC3)nc2cc1OCCCN1CCCC1", "values": [{"measurement": "scaled lipid accumulation score", "setting": "[4]", "value": "≤ 0"}, {"measurement": "scaled lipid accumulation score", "setting": "[5]", "value": "≤ 0"}, {"measurement": "scaled lipid accumulation score", "setting": "[6]", "value": 0.354}, {"measurement": "scaled lipid accumulation score", "setting": "[3]", "value": 0.14}]}, {"smiles": "COc1cc2nc(N3CCCN(C)CC3)nc(NC3CCN(Cc4ccccc4)CC3)c2cc1OC.Cl.Cl.Cl.O", "values": [{"measurement": "scaled lipid accumulation score", "setting": "[1]", "value": "0.804 (active)"}]}, {"smiles": "COc1cc2nc(N3CCCN(C)CC3)nc(NC3CCN(Cc4ccccc4)CC3)c2cc1OC", "values": [{"measurement": "scaled lipid accumulation score", "setting": "[4]", "value": "≤ 0"}, {"measurement": "scaled lipid accumulation score", "setting": "[5]", "value": "≤ 0"}, {"measurement": "scaled lipid accumulation score", "setting": "[6]", "value": 0.569}, {"measurement": "scaled lipid accumulation score", "setting": "[2]", "value": 0.42}, {"measurement": "scaled lipid accumulation score", "setting": "[3]", "value": "0.096 and 0.353 and 0.204"}]}, {"smiles": "Nc1nccc(-c2c(-c3ccc(F)cc3)ncn2C2CCNCC2)n1", "values": [{"measurement": "scaled lipid accumulation score", "setting": "[2]", "value": "≤ 0"}]}, {"smiles": "O=S1(=O)c2cccc3cccc(c23)N1CCCN1CCN(c2ccc(F)cc2)CC1", "note": "[Fananserin]", "values": [{"measurement": "scaled lipid accumulation score", "setting": "[3]", "value": 0.048}]}, {"smiles": "CS(=O)(=O)O.N=C(N)SCCc1ccc(OCc2ccc([N+](=O)[O-])cc2)cc1", "note": "[KB-R7943 mesylate]", "values": [{"measurement": "scaled lipid accumulation score", "setting": "[3]", "value": "0.99 (active)"}]}, {"smiles": "N=C(N)SCCc1ccc(CCSC(=N)N)cc1", "note": "[1,4-PBIT (dihydrobromide)]", "values": [{"measurement": "scaled lipid accumulation score", "setting": "[1]", "value": 0.049}]}, {"smiles": "N=C(N)SCCc1cccc(CCSC(=N)N)c1", "note": "[1,3-PBIT (dihydrobromide)]", "values": [{"measurement": "scaled lipid accumulation score", "setting": "[1]", "value": "≤ 0"}]}, {"smiles": "C=CCNC(N)=S", "note": "[Allylthiourea]", "values": [{"measurement": "scaled lipid accumulation score", "setting": "[2]", "value": "≤ 0"}, {"measurement": "scaled lipid accumulation score", "setting": "[3]", "value": "≤ -0.001"}]}, {"smiles": "C=CCNC(N)=S", "values": [{"measurement": "scaled lipid accumulation score", "setting": "[3]", "value": "≤ 0"}]}, {"smiles": "CCCCCCCCCCCCCCNC(=O)C1CCCCC1", "note": "[N-Cyclohexanecarbonyltetradecylamine]", "values": [{"measurement": "scaled lipid accumulation score", "setting": "[1]", "value": 0.008}]}, {"smiles": "CC(C)c1noc(N2CCC(COc3ccc(-c4ccc(S(C)(=O)=O)cc4)nc3)CC2)n1", "values": [{"measurement": "scaled lipid accumulation score", "setting": "[2]", "value": 0.019}, {"measurement": "scaled lipid accumulation score", "setting": "[3]", "value": 0.16}]}, {"smiles": "Oc1cc(O)c(Cl)cn1", "note": "[Gimeracil]", "values": [{"measurement": "scaled lipid accumulation score", "setting": "[2]", "value": 0.014}, {"measurement": "scaled lipid accumulation score", "setting": "[3]", "value": 0.04}]}, {"smiles": "CCCSc1ccc2[nH]c(NC(=O)OC)nc2c1", "note": "[Albendazole]", "values": [{"measurement": "scaled lipid accumulation score", "value": 0.176}, {"measurement": "scaled lipid accumulation score", "setting": "[2]", "value": "≤ 0"}, {"measurement": "scaled lipid accumulation score", "setting": "library stock concentration: 7.5 mM", "value": "0.449 and ≤ 0"}, {"measurement": "scaled lipid accumulation score", "setting": "[3]", "value": "≤ -0.027 and 0.562"}]}, {"smiles": "CCCSc1ccc2nc(NC(=O)OC)[nH]c2c1", "note": "[Albendazole]", "values": [{"measurement": "scaled lipid accumulation score", "setting": "[3]", "value": "0.892 (active)"}]}, {"smiles": "COC(=O)Nc1nc2ccc(SC(C)C)cc2[nH]1", "note": "[Methiazole]", "values": [{"measurement": "scaled lipid accumulation score", "value": "≤ 0"}]}]}
